# In publication PMC5540273 (PLoS ONE, 2017):
# Assays:
# Details in all cases: concentration: 1 μM, replicates: in singlicate; n = 1
# CDK3 = tested on: CDK3
# CDK4-cyclinD1 = tested on: CDK4-cyclinD1
# CDK4-cyclinD3 = tested on: CDK4-cyclinD3
# CDK4 = tested on: CDK4
# CDK5 = tested on: CDK5
# CDK7 = tested on: CDK7
# CDK8 = tested on: CDK8
# CDK9 = tested on: CDK9
# CDKL1 = tested on: CDKL1
# CDKL2 = tested on: CDKL2
# CDKL3 = tested on: CDKL3
# CDKL5 = tested on: CDKL5
# CHEK1 = tested on: CHEK1
# CHEK2 = tested on: CHEK2
# CIT = tested on: CIT
# CLK1 = tested on: CLK1
# CLK2 = tested on: CLK2
# CLK3 = tested on: CLK3
# CLK4 = tested on: CLK4
# CSF1R-autoinhibited = tested on: CSF1R-autoinhibited
# 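Also: KINOMEscan kinase panel screen.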
Structure (SMILES),%Inh (CDK3) [%],%Inh (CDK4-cyclinD1) [%],%Inh (CDK4-cyclinD3) [%],%Inh (CDK4) [%],%Inh (CDK5) [%],%Inh (CDK7) [%],%Inh (CDK8) [%],%Inh (CDK9) [%],%Inh (CDKL1) [%],%Inh (CDKL2) [%],%Inh (CDKL3) [%],%Inh (CDKL5) [%],%Inh (CHEK1) [%],%Inh (CHEK2) [%],%Inh (CIT) [%],%Inh (CLK1) [%],%Inh (CLK2) [%],%Inh (CLK3) [%],%Inh (CLK4) [%],%Inh (CSF1R-autoinhibited) [%]
Cn1c(=O)c(F)c(Nc2ccc(I)cc2F)c2c(=O)n(OC[C@H](O)CO)cnc21,38,1,0,0,0,0,46,14,51,29,7,0,0,0,17,7,16,17,0,0
COc1ccc(-c2cc3c(C)nc(N)nc3n([C@H]3CC[C@H](OCCO)CC3)c2=O)cn1,0,0,0,0,19,14,0,4,10,0,29,0,0,12,0,0,0,0,0,12
COc1cc2ncn(-c3cc(OCc4ccc(S(C)(=O)=O)cc4)c(C(N)=O)s3)c2cc1OC [GW869979],0,14,16,9,0,0,0,0,0,0,0,15,18,0,29,17,1,0,0,5
CN1C(=O)C(Nc2ccccc2)=C(c2ccccc2)C1=O [SB-300079],12,9,0,11,5,6,13,1,4,13,19,0,0,0,4,0,18,0,0,0
Nc1ncnc2c1ncn2-c1ccc(Cl)cc1 [AH2635],0,0,0,42,0,0,33,0,0,6,0,0,0,0,26,28,19,0,3,0
COc1cccc(C2=C(Nc3cccc(C(=O)O)c3)C(=O)NC2=O)c1 [SB-390770],9,9,0,0,0,0,4,0,0,24,0,0,0,0,39,9,21,0,20,0
COc1ccc(-n2cnc3c(N)ncnc32)cc1 [SKF-97236],25,0,0,11,8,11,0,0,29,1,0,0,2,0,19,48,48,0,47,0
Cc1c(Cn2c(C)nn3c(=O)cc(N4CCO[C@H](C)C4)nc23)cccc1C(F)(F)F [GSK2373690],18,0,0,0,0,0,13,0,3,24,0,7,2,0,1,27,16,23,32,0
Nc1ncnc2c1ncn2-c1cccc(F)c1 [SKF-97560],0,27,13,30,0,0,0,0,0,0,0,21,17,0,6,22,0,0,0,19
Cc1nnc(-c2ccc3ncn(-c4ccc(S(C)=O)cc4)c3c2)o1 (stereo not drawn),4,0,0,0,13,0,16,7,20,0,2,0,1,0,35,46,10,0,40,7
CC(C)(C)c1ccc(C(=O)Nc2cn3cc(-c4ccccc4)ccc3n2)cc1,12,14,0,0,0,5,5,6,29,5,0,0,4,0,2,33,7,9,7,0
O=C(Nc1n[nH]c2nc(-c3ccccc3)c(Cl)cc12)C1CC1 [SB-734909],0,0,0,9,0,15,3,0,41,35,2,0,0,22,0,0,0,15,0,0
COc1ccc(CNC(=O)NC2CCN(c3ccnc(Nc4ccc(F)cc4)n3)C2)cc1 (stereo not drawn) [GSK1379706],20,52,0,49,0,4,60,5,10,31,0,0,8,48,9,16,0,0,8,50
COc1cccc(-n2cnc3c(N)ncnc32)c1 [SKF-97416],17,37,0,31,0,33,0,0,13,8,0,14,0,25,8,6,3,0,0,16
CN1C(=O)C(Nc2cc(Cl)c(O)c(Cl)c2)=C(c2ccc(Cl)cc2)C1=O [SB-404321],0,0,0,23,4,0,41,0,0,7,0,0,0,0,38,22,0,0,0,0
COC(=O)c1c(-c2ccccc2)c2cc(Br)ccc2c(=O)n1Cc1ccc(NC(=O)CCC(=O)O)cc1,5,0,0,8,0,5,0,0,1,0,12,6,0,25,33,0,0,0,17,0
CCc1ccc(-c2ccc3c(c2)-c2nn(C)cc2S(=O)(=O)N3C)cc1,0,14,0,0,12,0,0,0,9,19,0,0,0,0,0,0,13,0,0,2
Cc1nn2c(=O)cc(N3CCOCC3)nc2n1Cc1cccc(Cl)c1Cl [GSK2342769],16,0,0,0,0,0,0,0,0,19,0,8,26,0,10,20,1,16,22,0
CCC(=O)c1c(-c2ccccc2)c2cc(Cl)ccc2c(=O)n1Cc1ccc(C(=O)O)cc1,0,0,0,0,0,0,4,0,0,7,0,0,0,0,0,0,0,0,0,0
O=C(NCCNc1ccnc(Nc2ccc(F)cc2)n1)Nc1ccc2c(c1)OCO2 [GSK1379882],0,0,0,8,0,0,25,7,0,15,0,4,0,18,44,17,13,9,17,13
COc1cc(Nc2nccc(N3CCC(NC(=O)C(C)c4ccc(Cl)cc4)C3)n2)cc(OC)c1OC (stereo not drawn) [GSK1379757],0,0,0,36,0,0,22,0,9,2,0,0,0,8,9,22,0,43,18,0
O=C(Nc1ccc2c(c1)OCO2)NC1CCN(c2ccnc(NCc3ccc(F)cc3)n2)CC1 [GSK1379859],0,0,0,13,0,0,0,0,9,13,0,3,19,0,0,23,0,0,10,0
O=C(Nc1n[nH]c2nc(-c3ccccc3)c(Br)cc12)C1CC1 [SB-708998],0,0,0,10,10,1,0,0,0,30,0,0,15,0,19,17,0,0,21,0
CCC(=O)c1c(-c2ccccc2)c2cc(Cl)ccc2c(=O)n1Cc1cc(S(C)(=O)=O)n(CCC(C)(C)O)n1,2,0,20,0,10,38,0,17,10,0,17,40,13,19,2,0,1,9,2,6
O=C(Nc1n[nH]c2cc(-c3ccccc3F)ccc12)C1CC1 [SB-733371],7,0,0,0,0,0,0,0,11,79,14,0,0,13,7,2,0,14,0,0
Cl.c1ccc(Cn2cnc3cc(Nc4ncnc5ccccc45)ccc32)cc1 [GW272142],0,0,1,28,0,0,21,0,6,9,0,0,0,0,0,27,0,72,20,0
Cc1cc(Nc2nc(-c3cccc(C)n3)nc3ccccc23)ccn1 [GW872411],0,0,0,0,0,0,0,0,17,0,0,0,0,0,0,11,0,0,0,0
COc1cccc(C2=C(N(C)c3ccccc3)C(=O)NC2=O)c1 [SB-334865],12,2,8,0,0,0,6,39,0,23,0,0,0,0,6,15,0,0,13,0
Cc1ccc(-c2ccc3c(ccc4sc5c(c43)NC[C@@H](C)N=C5N(C)C)n2)cn1,0,0,0,0,0,6,0,0,0,0,0,0,0,1,0,0,0,0,0,14
Cc1nnc(-c2ccc(C)c(-c3ccc(C(=O)O)cc3)c2)o1 [GW608005],0,0,0,29,0,0,21,0,0,6,0,0,5,0,32,10,0,0,0,0
